DAX1 inh-1: DAX1 (NR0B1) inhibition, primary screen; HEK293T StAR-luciferase reporter, SF-1/DAX-1 repression relief; inhibition, % at 6.8 µM; AID 652010; 1.1% of 370,000 active;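 active means inhibition above the mean over all tested compounds plus 3 SD, cut at about 3.6% in these data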;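 further: 0% = DAX-1 cells with DMSO and 100% = cells lacking DAX-1 with DMSO; higher inhibition means more luminescence from relief of DAX-1 repression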
DAX1 inh-2: inhibits human nuclear receptor DAX1. P51843. HEK293 Gal4-DAX1 luciferase reporter, luminescence. inhibition, % at 6.75 µM. 0.99% of 340,000 active. AID 504766;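 active means inhibition above the mean over all tested compounds plus 3 SD, cut at about 4.2% in these data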;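 further: 0% = DAX1-transfected cells with DMSO and 100% = empty-vector control cells with DMSO; inhibition shows as a rise in luminescence from relieved DAX1 repression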
Target sequence (P51843 207-470 limits assumed): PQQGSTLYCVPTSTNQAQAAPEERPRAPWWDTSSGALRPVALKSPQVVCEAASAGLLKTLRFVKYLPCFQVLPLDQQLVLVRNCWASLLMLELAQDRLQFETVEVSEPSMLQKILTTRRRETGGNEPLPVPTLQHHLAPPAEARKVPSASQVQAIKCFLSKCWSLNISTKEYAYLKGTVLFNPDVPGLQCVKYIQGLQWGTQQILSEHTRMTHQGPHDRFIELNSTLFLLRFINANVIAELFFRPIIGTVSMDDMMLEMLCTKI
ssDAF12 agonist: S. stercoralis DAF-12 activation, primary screen; HEK293 ssDAF-12/GRIP1 lit1-tk-luc reporter, luminescence; % of 3 µM dafachronic acid response; activation, % at 6.8 µM; 1% of 370,000 active;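 active means activation above the mean over all tested compounds plus 3 SD, cut at about 0.9% in these data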;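 further: 0% = DMSO-only wells and 100% = 3 µM delta7-dafachronic acid wells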
Wee1 degr inh: human Wee1 degradation inhibition, primary screen; HeLa Luc-Wee1K328M stability, luciferase luminescence; 100% = proteasome inhibitor MG132 effect; reporter increase, % at 5 µM; 1.2% of 220,000 active;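 active means activation above the mean of all tested compounds plus 3 SD, set per screening run, cut at about 8.8% in these data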;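 further: cells exposed to compound for 20 h before luminescence read; 0% = DMSO alone and 100% = MG132 at 30 µM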
hcDAF12 agonist: activates DAF-12 receptor from parasite H. contortus. AID 652067. HEK293 hcDAF-12 lit1-tk-luc reporter, luminescence; 0% DMSO, 100% Δ7-dafachronic acid. activation, % at 6.8 µM. 1.4% of 370,000 active;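 active means activation above the mean of all tested compounds plus 3 SD, cut at about 5.5% in these data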;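 further: 100% = response to 3 µM Δ7-dafachronic acid high control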
hgDAF12 agonist: activates the H. glycines DAF-12 receptor ligand-binding domain. HEK293 GAL4-hgDAF12 UAS-luciferase reporter, agonist luminescence; normalized to butyrate control. activation, % at 6.8 µM. 1.8% of 370,000 active;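 active means activation above a cutoff set at the mean of all screened compounds plus 3 SD, cut at about 10% in these data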;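 further: 0% = DMSO wells and 100% = sodium butyrate wells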
* hit, by the source's call; x = not tested or not shown. Rows were chosen to be rich in hits. Some 4.6% of all compounds tested hit in one or more screens of this group.

SMILES | DAX1 inh-1 | DAX1 inh-2 | ssDAF12 agonist | Wee1 degr inh | hcDAF12 agonist | hgDAF12 agonist
CC(=O)Nc1ccc(/C=N\NC(=O)c2cccc(S(=O)(=O)N(C)C)c2)cc1 | 0 | x | -1 | x | 0 | -1
CCCCN(C=O)c1c(CC)nc2ccc(C(=O)N(C)Cc3ccccc3)cn12 | 0 | x | -1 | x | 1 | 0
O=c1cc(N2CCN(c3ccnc4cc(Cl)ccc34)CC2)[nH]c(=O)n1C1CCCCC1 | x | x | -3 | x | -5 | -5
CCCc1ccc(OCc2ccc(C(=O)N3CCSCC3)o2)cc1 | 2 | 0 | 0 | x | 2 | 8
Fc1ccccc1Oc1nc(-c2ccncc2)nc2ccccc12 | 0 | 0 | -1 | 8.9* | -1 | -1
CC(C)N1CCN(Cc2cccn2-c2cccnc2)CC1CCO (centres undefined) | 0 | -2 | -1 | 9.6* | 1 | 1
Cc1ccc(CNC(=O)c2ccc(C)c(S(=O)(=O)N3CCCCC3)c2)cc1 | 0 | 0 | -2 | x | -1 | 0
COc1ccc(C(=O)Cc2nnc(C)s2)cc1 | 1 | 4.8* | -1 | -2 | 4 | 5
Cc1nc2ccccc2c(=O)n1/N=C/c1ccc([N+](=O)[O-])o1 | x | x | x | -2 | x | x
CN1C(=O)c2cc(NC(=O)c3ccc(F)cc3)ccc2OC[C@H]2O[C@H](CC(=O)NC3CCC3)CC[C@H]21 | 2 | x | -1 | x | 0 | 1
COc1ccc(-n2ncc3c(NCc4ccco4)ncnc32)cc1 | 2 | 4 | -1 | 3 | 2 | 5
Cc1ccc(S(=O)(=O)N2CCC(C(=O)Nc3nnc(-c4ccc(F)cc4)s3)CC2)cc1 | 0 | 1 | -1 | 0 | 6.5* | 0
O=C(N/N=C/c1cc2c(cc1Br)OCO2)c1c[nH]c2ccccc12 | 1 | 5.4* | 0 | 1 | 4 | 10*
Nc1nnc(-c2ccc(Cl)c(Cl)c2)s1 | 0 | 5.8* | -1 | 0 | 3 | 1
O=C1NC(c2ccccc2Cl)Nc2ccccc21 (centres undefined) | 1 | 0 | -1 | -2 | -1 | 1
Cc1ccc(C(=O)N/N=C/c2cccnc2)cc1Cl | 1 | -1 | 1.7* | x | -1 | -1
O=C(O)c1ccc(-c2nnc(-c3ccccc3)o2)cc1 | 1 | 2 | 1.0* | x | 5 | 8
CSC(=S)NN=C(C)c1cccc(C)n1 | 0 | -1 | 1 | x | 6.0* | 2
CC(C)Nc1nc(Nc2ccc(F)cc2)c2sccc2n1 | -4 | x | -1 | x | -2 | -6
C=CCc1ccc(OCc2ccc(C(=O)O)o2)c(OC)c1 | 2 | -1 | 0 | x | 6.0* | 10
N/C(=N\OC(=O)c1ccc(Cl)cc1Cl)c1ccccn1 | 0 | -5 | -2 | -5 | -2 | -11
Cc1cccc(OCC(=O)Nc2ccc3c(c2)nc(CCN2CCN(C)CC2)n3C)c1 | 0 | 4.9* | -1 | -1 | -1 | 0
O=C(Nc1ccc(OC(F)(F)F)cc1)c1cnccn1 | 1 | 6.4* | 0 | x | 2 | 9
N#CCC[C@H]1CC[C@]2(CCCN(C(=O)C3CCCCC3)C2)O1 | -1 | x | -1 | x | -1 | 2
CN(C)CC(CCC(CN(C)C)C(=O)c1ccccc1)C(=O)c1ccccc1 (centres undefined) | x | -9 | x | 11* | x | x
SMILES | DAX1 inh-1 | DAX1 inh-2 | ssDAF12 agonist | Wee1 degr inh | hcDAF12 agonist | hgDAF12 agonist
CCOc1ccccc1Nc1nnc(SCC(=O)N(C)C2CCS(=O)(=O)C2)s1 (centres undefined) | -2 | 0 | -2 | x | -1 | -3
O=Cc1ccc(OCc2ccc3ccccc3c2)cc1 | 1 | 0 | 0 | x | 3 | 12*
CCN(CC(=O)Nc1c(F)cccc1F)C(=O)c1cc(C)nc2ccccc12 | -1 | 1 | 1.0* | x | 2 | 0
CCN1CCCC1CNC(=O)c1cc2c(-c3ccc(Cl)cc3)nn(C)c2s1 (centres undefined) | x | 4.6* | x | -2 | x | x
O=C(COc1cccc2cccnc12)N/N=C1\SCC(=O)N1Cc1ccco1 | 0 | 0 | -1 | -2 | -2 | 0
CC1(C(=O)NS(=O)(=O)c2ccc3c(c2)CCO3)CCN1C(=O)C1(c2ccc(Cl)cc2)CC1 (centres undefined) | -2 | x | -1 | x | 0 | -2
COc1ccccc1OCc1nnc(SCC(=O)Nc2ccc(N3CCOCC3)cc2)n1C | -1 | 4.8* | -1 | x | 0 | 7
Cc1ccc(-c2cnn3c(N4CCOCC4)cc(C)nc23)cc1 | 0 | 7.6* | -1 | x | 4 | 0
Cc1ccc(NC(=O)N2C(=O)C3(OCCO3)c3ccccc32)cc1 | 1 | 2 | 0 | 21* | 2 | 9
CC1CC(CC(=O)NNc2nc(-c3ccccc3)cs2)C(=O)O1 (centres undefined) | -2 | 6.1* | -1 | 1 | 0 | 0
CC(C)N1CCCCC(NC(=O)COCc2ccccc2)C1=O (centres undefined) | 0 | x | 0 | x | -1 | -3
COc1ccc(NC(=O)C(c2ccnc3ccccc23)n2c(=O)c(-c3ccco3)nc3ccccc32)cc1 (centres undefined) | 0 | x | 0 | x | 2 | 2
COC(=O)C1=C(C)N(Cc2ccccc2C(F)(F)F)C(=NCc2ccc3c(c2)OCO3)NC1c1ccc(Cl)cc1 (centres undefined) | -1 | x | 0 | x | 1 | 2
CCOC(=O)c1c(C)oc2cc(Cl)c(O)c(CN(C)C)c12 | 1 | -1 | -1 | -2 | -2 | 13*
Cc1ccc(C(=O)C2CCN(CC(=O)N3CC(C)CC(C)C3)CC2)cc1 (centres undefined) | 1 | x | -2 | x | -2 | -2
CC(C)C[C@H]1CN(CCCC[C@H]2CNC(=O)C(=O)N2Cc2ccccc2)C(=O)C(=O)N1CC1CCCCC1 | 0 | x | -1 | x | -1 | -3
CCc1ccc(-c2cc(C(=O)NN3CCOCC3)c3ccccc3n2)cc1 | 1 | -1 | 0 | 28* | 1 | 0
Cc1cc(OCC(=O)NC(C)C)ccc1Cl | 1 | 0 | -1 | 1 | -2 | -2
COc1ccc(Br)cc1CNC(=O)CCN1C(=O)COc2ccccc21 | 0 | 1 | -2 | 11* | -1 | -2
CC1CCCN(CCCNC(=O)c2cn(C)c3ccc(S(=O)(=O)N(C)C4CCCCC4)cc3c2=O)C1 (centres undefined) | 1 | 0 | -1 | x | -2 | 0
O=S1(=O)c2c(NCc3ccco3)cccc2Oc2ccccc2CN1Cc1cn(Cc2ccc(C(F)(F)F)cc2)nn1 | 1 | x | -1 | x | -2 | -2
Oc1[nH]c2ccccc2c1N=Nc1c(F)c(F)c(Cl)c(F)c1F | 1 | 1 | -1 | x | 1 | 0

Source: PubChem
